Experimental data from ChEMBL document CHEMBL2218924, “A broad activity screen in support of a chemogenomic map for kinase signalling research and drug discovery” (Biochem J, 2013).

How the values were obtained:
[1] = molecular target: Vascular endothelial growth factor receptor 3 (Homo sapiens) (UniProt P35916); conditions: at 10 µM
[2] = molecular target: Macrophage colony-stimulating factor 1 receptor (Homo sapiens) (UniProt P07333); conditions: at 1 µM
[3] = molecular target: Macrophage colony-stimulating factor 1 receptor (Homo sapiens) (UniProt P07333); conditions: at 10 µM
[4] = molecular target: Tyrosine-protein kinase Fyn (Homo sapiens) (UniProt P06241); conditions: at 1 µM
[5] = molecular target: Tyrosine-protein kinase Fyn (Homo sapiens) (UniProt P06241); conditions: at 10 µM
[6] = molecular target: T1, Mitogen-activated protein kinase kinase kinase kinase 2 (Homo sapiens) (UniProt Q12851); conditions: at 1 µM
T1 sequence (whole entry): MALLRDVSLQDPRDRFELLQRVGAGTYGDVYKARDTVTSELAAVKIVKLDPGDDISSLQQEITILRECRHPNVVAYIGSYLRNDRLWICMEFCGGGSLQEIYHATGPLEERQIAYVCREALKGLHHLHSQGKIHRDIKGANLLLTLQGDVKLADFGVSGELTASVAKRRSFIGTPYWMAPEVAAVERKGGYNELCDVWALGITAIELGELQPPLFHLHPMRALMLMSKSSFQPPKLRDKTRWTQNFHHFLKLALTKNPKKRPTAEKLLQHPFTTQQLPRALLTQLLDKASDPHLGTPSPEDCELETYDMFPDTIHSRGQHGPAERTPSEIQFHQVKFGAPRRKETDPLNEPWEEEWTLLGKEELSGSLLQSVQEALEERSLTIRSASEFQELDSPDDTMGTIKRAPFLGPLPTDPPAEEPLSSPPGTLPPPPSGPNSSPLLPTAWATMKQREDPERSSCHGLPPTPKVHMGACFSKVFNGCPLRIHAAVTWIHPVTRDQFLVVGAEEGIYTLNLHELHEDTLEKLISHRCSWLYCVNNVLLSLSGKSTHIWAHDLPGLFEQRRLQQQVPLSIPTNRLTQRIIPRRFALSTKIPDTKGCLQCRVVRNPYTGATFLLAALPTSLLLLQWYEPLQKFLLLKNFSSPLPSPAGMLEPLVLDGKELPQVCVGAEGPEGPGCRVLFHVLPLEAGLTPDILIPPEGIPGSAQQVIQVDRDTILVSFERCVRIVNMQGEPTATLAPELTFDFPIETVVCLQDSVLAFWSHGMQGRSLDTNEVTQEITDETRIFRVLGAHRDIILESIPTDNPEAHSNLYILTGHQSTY

[7] = molecular target: T1, Mitogen-activated protein kinase kinase kinase kinase 2 (Homo sapiens); conditions: at 10 µM
[8] = molecular target: G protein-coupled receptor kinase 5 (Homo sapiens) (UniProt P34947); conditions: at 10 µM
[9] = molecular target: G protein-coupled receptor kinase 6 (Homo sapiens) (UniProt P43250); conditions: at 10 µM
[10] = molecular target: T2, Rhodopsin kinase GRK7 (Homo sapiens) (UniProt Q8WTQ7); conditions: at 1 µM
T2 sequence (whole entry): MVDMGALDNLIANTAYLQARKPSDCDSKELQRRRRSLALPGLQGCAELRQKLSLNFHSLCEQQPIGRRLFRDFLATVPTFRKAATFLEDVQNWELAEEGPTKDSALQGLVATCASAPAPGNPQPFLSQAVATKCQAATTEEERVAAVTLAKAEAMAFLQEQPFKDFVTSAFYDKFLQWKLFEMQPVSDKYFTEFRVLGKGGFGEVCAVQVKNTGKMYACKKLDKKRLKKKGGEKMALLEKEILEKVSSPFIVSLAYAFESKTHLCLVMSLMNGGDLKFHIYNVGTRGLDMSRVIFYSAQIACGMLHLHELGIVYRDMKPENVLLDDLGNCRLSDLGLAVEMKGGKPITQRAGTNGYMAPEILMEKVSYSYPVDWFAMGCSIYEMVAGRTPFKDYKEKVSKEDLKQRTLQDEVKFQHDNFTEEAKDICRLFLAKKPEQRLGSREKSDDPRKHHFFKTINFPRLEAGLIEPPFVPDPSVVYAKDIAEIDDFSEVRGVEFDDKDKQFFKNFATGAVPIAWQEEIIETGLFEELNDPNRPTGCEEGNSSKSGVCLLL

[11] = molecular target: T2, Rhodopsin kinase GRK7 (Homo sapiens); conditions: at 10 µM
[12] = molecular target: Glycogen synthase kinase-3 alpha (Homo sapiens) (UniProt P49840); conditions: at 1 µM
[13] = molecular target: Glycogen synthase kinase-3 alpha (Homo sapiens) (UniProt P49840); conditions: at 10 µM
[14] = molecular target: Glycogen synthase kinase-3 beta (Homo sapiens) (UniProt P49841); conditions: at 1 µM
[15] = molecular target: Glycogen synthase kinase-3 beta (Homo sapiens) (UniProt P49841); conditions: at 10 µM
[16] = molecular target: Homeodomain-interacting protein kinase 1 (Homo sapiens) (UniProt Q86Z02); conditions: at 1 µM
[17] = molecular target: Homeodomain-interacting protein kinase 1 (Homo sapiens) (UniProt Q86Z02); conditions: at 10 µM
[18] = molecular target: Homeodomain-interacting protein kinase 2 (Homo sapiens) (UniProt Q9H2X6); conditions: at 1 µM
[19] = molecular target: Homeodomain-interacting protein kinase 2 (Homo sapiens) (UniProt Q9H2X6); conditions: at 10 µM
[20] = molecular target: Homeodomain-interacting protein kinase 3 (Homo sapiens) (UniProt Q9H422); conditions: at 1 µM
Sequence of Homeodomain-interacting protein kinase 3 (Homo sapiens) (Q9H422 whole entry, looked up): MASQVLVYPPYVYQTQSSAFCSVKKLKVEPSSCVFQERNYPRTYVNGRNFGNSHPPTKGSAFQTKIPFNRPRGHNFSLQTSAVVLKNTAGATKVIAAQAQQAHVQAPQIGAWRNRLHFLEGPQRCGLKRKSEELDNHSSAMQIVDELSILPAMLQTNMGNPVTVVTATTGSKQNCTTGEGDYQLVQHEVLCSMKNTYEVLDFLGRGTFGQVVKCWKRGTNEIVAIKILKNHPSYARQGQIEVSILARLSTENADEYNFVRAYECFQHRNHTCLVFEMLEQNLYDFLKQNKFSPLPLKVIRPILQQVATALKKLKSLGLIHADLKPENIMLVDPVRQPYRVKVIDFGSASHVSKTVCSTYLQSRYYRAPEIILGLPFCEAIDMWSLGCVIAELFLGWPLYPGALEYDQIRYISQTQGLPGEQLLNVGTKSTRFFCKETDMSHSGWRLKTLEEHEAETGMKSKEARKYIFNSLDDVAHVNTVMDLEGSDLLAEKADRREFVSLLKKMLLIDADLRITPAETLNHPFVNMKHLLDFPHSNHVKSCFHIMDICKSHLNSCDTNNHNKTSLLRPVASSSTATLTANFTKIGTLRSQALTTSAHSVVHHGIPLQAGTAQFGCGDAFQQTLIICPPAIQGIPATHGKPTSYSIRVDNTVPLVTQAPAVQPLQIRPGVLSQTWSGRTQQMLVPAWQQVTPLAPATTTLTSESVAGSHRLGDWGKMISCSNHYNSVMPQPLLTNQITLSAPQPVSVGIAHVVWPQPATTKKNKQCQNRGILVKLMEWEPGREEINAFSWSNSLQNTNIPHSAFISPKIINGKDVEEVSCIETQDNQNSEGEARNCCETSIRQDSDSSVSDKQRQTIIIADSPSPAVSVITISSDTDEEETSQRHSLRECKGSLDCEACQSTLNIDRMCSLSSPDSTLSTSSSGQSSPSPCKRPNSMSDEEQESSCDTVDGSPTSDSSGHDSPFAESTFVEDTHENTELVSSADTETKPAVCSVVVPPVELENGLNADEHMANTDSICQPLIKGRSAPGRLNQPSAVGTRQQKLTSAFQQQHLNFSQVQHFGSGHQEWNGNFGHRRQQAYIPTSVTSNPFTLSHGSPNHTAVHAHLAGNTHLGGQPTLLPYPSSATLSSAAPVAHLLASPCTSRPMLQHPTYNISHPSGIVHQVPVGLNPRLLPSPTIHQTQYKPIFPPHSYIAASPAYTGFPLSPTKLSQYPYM

Sequence of G protein-coupled receptor kinase 5 (Homo sapiens) (P34947 whole entry, looked up): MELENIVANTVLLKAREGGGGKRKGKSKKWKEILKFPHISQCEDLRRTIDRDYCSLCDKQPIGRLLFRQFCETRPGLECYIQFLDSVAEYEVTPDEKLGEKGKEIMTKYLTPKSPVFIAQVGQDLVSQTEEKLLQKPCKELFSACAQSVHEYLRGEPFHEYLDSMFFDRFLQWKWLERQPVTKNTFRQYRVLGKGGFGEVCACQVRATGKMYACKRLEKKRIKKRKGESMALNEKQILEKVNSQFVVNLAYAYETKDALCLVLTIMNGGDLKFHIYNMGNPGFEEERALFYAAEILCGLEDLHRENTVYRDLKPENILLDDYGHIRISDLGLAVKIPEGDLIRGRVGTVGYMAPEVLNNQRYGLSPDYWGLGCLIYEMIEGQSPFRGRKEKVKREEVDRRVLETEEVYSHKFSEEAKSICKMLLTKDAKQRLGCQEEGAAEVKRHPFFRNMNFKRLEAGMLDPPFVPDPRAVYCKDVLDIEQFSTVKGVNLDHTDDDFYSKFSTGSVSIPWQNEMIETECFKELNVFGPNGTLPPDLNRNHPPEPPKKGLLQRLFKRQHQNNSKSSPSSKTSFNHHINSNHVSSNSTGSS
Sequence of Macrophage colony-stimulating factor 1 receptor (Homo sapiens) (P07333 whole entry): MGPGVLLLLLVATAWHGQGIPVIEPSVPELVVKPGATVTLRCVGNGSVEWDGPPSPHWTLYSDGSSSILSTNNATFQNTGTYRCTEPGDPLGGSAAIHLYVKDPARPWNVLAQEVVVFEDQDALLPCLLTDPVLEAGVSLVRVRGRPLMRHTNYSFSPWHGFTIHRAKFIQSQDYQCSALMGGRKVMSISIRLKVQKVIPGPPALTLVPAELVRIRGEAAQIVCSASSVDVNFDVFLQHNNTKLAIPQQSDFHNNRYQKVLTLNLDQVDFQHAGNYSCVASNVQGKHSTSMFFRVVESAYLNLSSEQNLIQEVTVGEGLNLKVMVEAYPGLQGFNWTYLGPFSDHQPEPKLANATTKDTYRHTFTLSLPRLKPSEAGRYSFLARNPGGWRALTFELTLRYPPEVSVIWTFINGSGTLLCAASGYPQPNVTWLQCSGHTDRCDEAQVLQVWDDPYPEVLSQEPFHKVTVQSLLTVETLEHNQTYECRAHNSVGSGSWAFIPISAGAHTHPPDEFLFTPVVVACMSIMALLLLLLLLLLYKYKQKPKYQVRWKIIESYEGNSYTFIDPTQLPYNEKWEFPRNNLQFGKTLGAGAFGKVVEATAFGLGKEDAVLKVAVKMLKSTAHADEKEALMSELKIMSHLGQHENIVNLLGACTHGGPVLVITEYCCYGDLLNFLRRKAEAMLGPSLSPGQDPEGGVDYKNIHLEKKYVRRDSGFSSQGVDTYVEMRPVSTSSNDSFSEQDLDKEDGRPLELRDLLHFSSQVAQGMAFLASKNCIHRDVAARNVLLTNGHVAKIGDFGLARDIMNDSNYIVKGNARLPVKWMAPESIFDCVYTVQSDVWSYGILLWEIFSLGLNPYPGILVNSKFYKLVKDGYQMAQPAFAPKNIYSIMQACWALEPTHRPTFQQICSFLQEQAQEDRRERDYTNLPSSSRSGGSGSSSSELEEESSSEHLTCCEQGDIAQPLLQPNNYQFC
Sequence of Tyrosine-protein kinase Fyn (Homo sapiens) (P06241 2-537 limits assumed): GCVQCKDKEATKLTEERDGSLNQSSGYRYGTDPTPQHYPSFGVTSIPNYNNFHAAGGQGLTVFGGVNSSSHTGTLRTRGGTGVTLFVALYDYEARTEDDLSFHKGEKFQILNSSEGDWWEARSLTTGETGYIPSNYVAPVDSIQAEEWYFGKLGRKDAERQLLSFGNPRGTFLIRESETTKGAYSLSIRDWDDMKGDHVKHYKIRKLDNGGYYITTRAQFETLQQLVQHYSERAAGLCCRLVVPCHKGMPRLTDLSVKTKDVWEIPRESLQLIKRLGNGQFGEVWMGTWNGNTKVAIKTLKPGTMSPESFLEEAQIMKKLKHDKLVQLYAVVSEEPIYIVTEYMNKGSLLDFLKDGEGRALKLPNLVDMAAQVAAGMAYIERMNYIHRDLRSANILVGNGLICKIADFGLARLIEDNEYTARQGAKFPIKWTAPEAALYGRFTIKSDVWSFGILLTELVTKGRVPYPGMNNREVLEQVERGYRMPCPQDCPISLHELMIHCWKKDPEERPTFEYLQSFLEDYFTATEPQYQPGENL
Sequence of Homeodomain-interacting protein kinase 2 (Homo sapiens) (Q9H2X6 whole entry, looked up): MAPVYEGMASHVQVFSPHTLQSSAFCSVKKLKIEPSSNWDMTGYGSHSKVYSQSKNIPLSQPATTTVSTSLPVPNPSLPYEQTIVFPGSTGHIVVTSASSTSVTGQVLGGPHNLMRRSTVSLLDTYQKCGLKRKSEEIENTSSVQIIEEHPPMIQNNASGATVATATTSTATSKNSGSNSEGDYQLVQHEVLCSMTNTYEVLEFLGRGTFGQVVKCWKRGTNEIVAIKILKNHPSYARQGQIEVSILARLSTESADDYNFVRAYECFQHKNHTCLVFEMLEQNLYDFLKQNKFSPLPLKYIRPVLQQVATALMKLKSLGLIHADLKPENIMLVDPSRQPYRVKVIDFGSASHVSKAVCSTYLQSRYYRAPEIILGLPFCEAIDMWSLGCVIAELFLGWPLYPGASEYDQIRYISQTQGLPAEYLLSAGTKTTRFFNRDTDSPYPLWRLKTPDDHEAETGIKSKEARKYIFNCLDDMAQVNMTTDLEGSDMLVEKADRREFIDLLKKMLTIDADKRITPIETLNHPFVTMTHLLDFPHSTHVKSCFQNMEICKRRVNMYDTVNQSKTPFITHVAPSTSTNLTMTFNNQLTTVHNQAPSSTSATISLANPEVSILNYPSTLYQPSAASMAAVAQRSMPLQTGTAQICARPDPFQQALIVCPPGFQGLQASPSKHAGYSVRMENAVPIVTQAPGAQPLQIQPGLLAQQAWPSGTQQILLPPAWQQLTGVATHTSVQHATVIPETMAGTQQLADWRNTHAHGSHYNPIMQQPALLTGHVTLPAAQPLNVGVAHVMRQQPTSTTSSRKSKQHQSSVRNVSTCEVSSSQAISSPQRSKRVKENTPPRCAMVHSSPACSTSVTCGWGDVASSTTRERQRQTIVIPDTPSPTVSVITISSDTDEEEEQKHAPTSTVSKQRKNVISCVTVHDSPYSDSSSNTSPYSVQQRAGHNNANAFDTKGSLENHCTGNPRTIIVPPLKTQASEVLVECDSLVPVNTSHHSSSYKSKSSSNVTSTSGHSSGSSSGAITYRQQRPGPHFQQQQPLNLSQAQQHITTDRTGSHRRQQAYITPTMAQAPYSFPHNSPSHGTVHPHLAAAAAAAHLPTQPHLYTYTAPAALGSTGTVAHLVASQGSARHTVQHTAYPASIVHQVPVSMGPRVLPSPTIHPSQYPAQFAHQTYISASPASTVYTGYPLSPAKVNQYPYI
Sequence of G protein-coupled receptor kinase 6 (Homo sapiens) (P43250 whole entry, looked up): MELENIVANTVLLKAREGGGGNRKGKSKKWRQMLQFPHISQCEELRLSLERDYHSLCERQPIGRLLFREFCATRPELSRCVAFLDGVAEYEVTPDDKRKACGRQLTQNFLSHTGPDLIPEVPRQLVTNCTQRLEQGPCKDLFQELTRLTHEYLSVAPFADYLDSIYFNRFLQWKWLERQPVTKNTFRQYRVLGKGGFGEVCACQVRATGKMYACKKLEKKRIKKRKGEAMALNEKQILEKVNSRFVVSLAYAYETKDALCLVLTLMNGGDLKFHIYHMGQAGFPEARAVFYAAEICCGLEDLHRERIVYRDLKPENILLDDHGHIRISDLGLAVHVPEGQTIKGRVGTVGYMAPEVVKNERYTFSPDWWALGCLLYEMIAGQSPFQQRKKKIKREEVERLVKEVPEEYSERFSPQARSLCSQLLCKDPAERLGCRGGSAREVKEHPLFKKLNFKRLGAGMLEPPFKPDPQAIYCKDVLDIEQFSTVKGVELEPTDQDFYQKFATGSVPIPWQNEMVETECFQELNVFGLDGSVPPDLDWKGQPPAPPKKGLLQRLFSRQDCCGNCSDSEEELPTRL

SMILES	residual activity [1]	residual activity [2]	residual activity [3]	residual activity [4]	residual activity [5]	residual activity [6]	residual activity [7]	residual activity [8]	residual activity [9]	residual activity [10]	residual activity [11]	residual activity [12]	residual activity [13]	residual activity [14]	residual activity [15]	residual activity [16]	residual activity [17]	residual activity [18]	residual activity [19]	residual activity [20]
O=c1c2ccccc2[nH]c(=S)n1CCN1CCC(=C(c2ccc(F)cc2)c2ccc(F)cc2)CC1	92%	69%	84%	89%	46%	93%	82%	89%	90%	93%	97%	102%	142%	99%	123%	94%	106%	102%	94%	100%
Oc1ccc(-c2nc(-c3ccc(F)cc3)c(-c3ccncc3)[nH]2)cc1	29%	79%	58%	83%	27%	106%	87%	100%	97%	121%	96%	95%	42%	88%	28%	103%	96%	99%	95%	106%
Cc1cc2ncc(-c3ccccc3)nc2cc1C	26%	36%	6%	98%	27%	98%	90%	102%	101%	102%	94%	104%	130%	88%	106%	94%	102%	102%	97%	105%
Ic1cccc(CSc2nnc(-c3ccncc3)o2)c1	15%	71%	53%	71%	84%	49%	35%	89%	83%	88%	76%	32%	10%	43%	33%	101%	91%	76%	54%	96%
COc1ccc(CNc2nc(N(CCO)CCO)nc3c2ncn3C(C)C)cc1	30%	91%	69%	70%	90%	78%	78%	93%	86%	76%	69%	74%	75%	91%	102%	102%	88%	98%	82%	105%
Oc1n[nH]c2nnc(-c3c(-c4ccccc4)nn4ccccc34)cc12	60%	49%	15%	75%	77%	82%	75%	97%	85%	85%	82%	100%	83%	113%	106%	98%	95%	95%	92%	98%
